# In PubChem BioAssay (NCI):
# About 79,000 compounds went through this panel and 15% of them were active in at least one assay; those are over-represented in the sample as a whole. Unmarked numbers belong to inactive results. The source made the active and inactive calls. Cut-off read from the data, not from the text of the source: active = growth inhibition above about 70%; inactive = the rest.
# Assay: NCI Yeast Anticancer Drug Screen. Data for the rad18 strain (AID 177)
# Conditions: S. cerevisiae rad18 mutant growth inhibition, active compounds read high
# Description: Growth inhibition of yeast strains with defined genetic alterations is measured as a screen for potential anti-cancer activity. Selected strains with alterations in DNA damage repair or cell cycle control were exposed to compounds and growth inhibition was measured relative to vehicle treated controls. The strain used in this assay is rad18
Structure (SMILES),growth inhibition (at 1.2 µM) [%],growth inhibition (at 3.7 µM) [%],growth inhibition (at 11.0 µM),growth inhibition (at 33.0 µM),growth inhibition (at 100.0 µM)
O=[N+]([O-])c1ccc2[nH]c3c(-c4ccccc4)nccc3c2c1,-1,-4,95% (active),96% (active),97% (active)
NC(=O)NC1C(c2ccccc2)=C1c1ccccc1,-7,3,34%,38%,38%
O=c1[nH]c2c([N+](=O)[O-])cccc2c2ccccc12,3,9,26%,73% (active),96% (active)
O=C(O)c1cc2c(cc1S(=O)(=O)O)C1C(C3C2C2(Cl)C(Cl)=C(Cl)C3(Cl)C2(Cl)Cl)C2(Cl)C(Cl)=C(Cl)C1(Cl)C2(Cl)Cl (stereo not given),-1,-1,-8%,82% (active),95% (active)
COC(=O)C(Cc1c[nH]c2ccccc12)N1CN(C)c2ccccc2C1=O (stereo not given),-8,-3,3%,18%,99% (active)
Cc1ccnc2c(O)cccc12,-3,60,97% (active),99% (active),99% (active)
O=C(Oc1ccc([N+](=O)[O-])cc1)c1ccc([N+](=O)[O-])cc1,4,7,5%,22%,45%
CC(=O)/C=C/c1cccc([N+](=O)[O-])c1,1,2,21%,22%,77% (active)
